Data from PubChem BioAssay AID1159580 (chemical genetic matrix, 2015).
Hit rate of the full screen: of about 5,500 compounds, about 2,000 (36%) were called active. Inconclusive results (about 18%) are left out. No stated cut-off is given here; in the data, active means normalized growth mostly below about 0.91 (no sharp cut-off); inconclusive means no clear call, values can overlap the other calls; inactive means mostly above about 0.92. The list shows a part of the results.

Assay: chemical genetic growth profiling, strain panel (AID 1159580);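 further: tested at 20 µM; growth read once vehicle control cultures reached saturation at 30 °C; 1 = growth at the plate median or of vehicle wells; lower values mean less growth of the strain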
Details: S. cerevisiae deletion strains, growth OD

Measured: normalized growth

CC(C(=O)O)[C@H]1CCC2C3CC=C4C[C@@H](O)CC[C@]4(C)C3CC[C@@]21C (stereo not given in full)
inactive: locus YAL021C, strain ccr4, hits give low values 0.939 | locus YAL030W, strain snc1, hits give low values 1.03 | locus YBL061C, strain skt5, hits give low values 1.03 | locus YBR009C, strain hhf1, hits give low values 0.979 | locus YBR023C, strain chs3, hits give low values 1 | locus YBR171W, strain sec66, hits give low values 1.02 | locus YBR231C, strain swc5, hits give low values 1.04 | locus YBR279W, strain paf1, hits give low values 1.02 | locus YCL011C, strain gbp2, hits give low values 1.03 | locus YCL016C, strain dcc1, hits give low values 0.977 | locus YCL061C, strain MRC1, hits give low values 1 | locus YCL069W, strain vba3, hits give low values 1.03 | locus YCR088W, strain abp1, hits give low values 1.04 | locus YDL005C, strain med2, hits give low values 1.05 | locus YDL040C, strain nat1, hits give low values 1.04 | locus YDR001C, strain nth1, hits give low values 1.04 | locus YDR069C, strain doa4, hits give low values 0.988 | locus YDR159W, strain sac3, hits give low values 1.04 | locus YDR297W, strain sur2, hits give low values 1.02 | locus YDR334W, strain swr1, hits give low values 1.05 | locus YDR335W, strain msn5, hits give low values 1.02 | locus YEL003W, strain gim4, hits give low values 1.02 | locus YEL037C, strain rad23, hits give low values 1.03 | locus YEL061C, strain CIN8 (second series), hits give low values 1.05 | locus YER015W, strain faa2, hits give low values 1.01 | locus YER016W, strain bim1, hits give low values 1.04 | locus YER111C, strain swi4, hits give low values 1.02 | locus YER155C, strain BEM2 (second series), hits give low values 1.08 | locus YFR010W, strain ubp6, hits give low values 0.953 | locus YGL167C, strain pmr1, hits give low values 1.03 | locus YGL173C, strain kem1, hits give low values 0.981 | locus YGL227W, strain vid30, hits give low values 1.04 | locus YGL240W, strain doc1, hits give low values 1.03 | locus YGL253W, strain hxk2, hits give low values 0.989 | locus YHR013C, strain ard1, hits give low values 1.04 | locus YHR027C, strain rpn1, hits give low values 1.02 | locus YHR030C, strain SLT2, hits give low values 1.04 | locus YHR079C, strain IRE1, hits give low values 1.03 | locus YHR142W, strain chs7, hits give low values 0.967 | locus YJL092W, strain hpr5, hits give low values 1.02 | locus YJL095W, strain BCK1 (second series), hits give low values 1.03 | locus YJL095W, strain BCK1, hits give low values 1.02 | locus YJL115W, strain asf1, hits give low values 1.04 | locus YJL129C, strain trk1, hits give low values 1.03 | locus YJL154C, strain vps35, hits give low values 1.04 | locus YJL164C, strain tpk1, hits give low values 0.973 | locus YJL166W, strain qcr8, hits give low values 0.97 | locus YJL187C, strain SWE1, hits give low values 1.01 | locus YJR066W, strain TOR1, hits give low values 0.98 | locus YKL160W, strain elf1, hits give low values 1 | locus YKR026C, strain gcn3, hits give low values 1.04 | locus YKR091W, strain srl3, hits give low values 1.05 | locus YLL001W, strain dnm1, hits give low values 1.01 | locus YLL026W, hits give low values 1.03 | locus YLL041C, strain sdh2, hits give low values 1.03 | locus YLR027C, strain aat2, hits give low values 1.01 | locus YLR113W, strain HOG1, hits give low values 1.06 | locus YLR221C, strain rsa3, hits give low values 0.996 | locus YLR258W, strain gsy2, hits give low values 1.02 | locus YLR320W, strain mms22, hits give low values 0.919 | locus YLR342W, strain FKS1, hits give low values 1.03 | locus YLR357W, strain rsc2, hits give low values 1.1 | locus YLR370C, strain arc18, hits give low values 1.01 | locus YLR384C, strain iki3, hits give low values 1.04 | locus YML120C, strain ndi1, hits give low values 1.01 | locus YMR058W, strain fet3, hits give low values 1 | locus YMR125W, strain sto1, hits give low values 1.03 | locus YMR129W, hits give low values 1.03 | locus YMR205C, strain PFK2, hits give low values 1.02 | locus YMR231W, strain pep5, hits give low values 1.02 | locus YNL071W, strain lat1, hits give low values 0.989 | locus YNL183C, strain NPR1, hits give low values 0.971 | locus YNL209W, strain ssb2, hits give low values 1.03 | locus YNL248C, strain rpa49, hits give low values 0.963 | locus YNL322C, strain KRE1 (second series), hits give low values 1.06 | locus YNR049C, strain mso1, hits give low values 1.05 | locus YOR001W, strain rrp6, hits give low values 0.997 | locus YOR070C, strain gyp1, hits give low values 0.962 | locus YOR080W, strain dia2, hits give low values 1.03 | locus YOR083W, strain WHI5, hits give low values 0.983 | locus YOR106W, strain vam3, hits give low values 1.01 | locus YOR231W, strain MKK1, hits give low values 1.06 | locus YOR265W, strain rbl2, hits give low values 1.02 | locus YOR270C, strain vph1, hits give low values 0.961 | locus YOR290C, strain snf2, hits give low values 0.995 | locus YPL051W, strain arl3, hits give low values 0.963 | locus YPL078C, strain atp4, hits give low values 1 | locus YPL240C, strain hsp82, hits give low values 1.04 | locus YPL256C, strain CLN2, hits give low values 1.06
active: locus YAL026C, strain drs2, hits give low values 0.627 | locus YDR137W, strain rgp1, hits give low values 0.562 | locus YDR195W, strain ref2 1.35 [resistant] | locus YDR392W, strain spt3, hits give low values 0.733 | locus YLR262C, strain YPT6 (second series), hits give low values 0.485 | locus YPL106C, strain sse1, hits give low values 1.26 [resistant]
